{
  "source": "PubChem BioAssay AID493197",
  "about": "(Broad Institute, 2011)",
  "note": "Entries with a potency or affinity are not part of this list. Results filed as inconclusive are left out. The source made the active and inactive calls. No rule for the calls is given here.",
  "data": [
    {"assay": "growth inhibition of intracellular Trypanosoma cruzi, dose response, cell-based, plate reader, dry powder, set 3 (AID 493197)", "settings": "intracellular Trypanosoma cruzi in host cells; series mostly up to 19.5 µM", "values": [
      {"compound": "CCCNC(=O)C1(C)CCN(C(=O)Cc2ccc(OC)c(OC)c2)C1", "note": "(configuration not stated)", "outcome": "inactive"},
      {"compound": "COCCNC(=O)C1(C)CCCN(C(=O)c2ccc(OC)c(OC)c2)C1", "note": "(configuration not stated)", "outcome": "inactive"},
      {"compound": "COc1ccc(CN2CCC(C(=O)NC3CCCC3)CC2)cc1OC", "outcome": "inactive"},
      {"compound": "COCCNC(=O)C1(C)CCCN(C(=O)c2cc(OC)c(OC)c(OC)c2)C1", "note": "(configuration not stated)", "outcome": "inactive"},
      {"compound": "CCNC(=O)C1(C)CCCN(C(=O)Cc2ccc(OC)c(OC)c2)C1", "note": "(configuration not stated)", "outcome": "inactive"},
      {"compound": "CCCNC(=O)C1(C)CCCN(C(=O)Cc2ccc(OC)c(OC)c2)C1", "note": "(configuration not stated)", "outcome": "inactive"},
      {"compound": "CCNC(=O)C1CCCN(C(=O)c2cc(OC)c(OC)c(OC)c2)CC1", "note": "(configuration not stated)", "outcome": "inactive"},
      {"compound": "COc1cc2c(cc1OC)C(C)N(CCC(N)=O)CC2", "note": "(configuration not stated)", "outcome": "inactive"},
      {"compound": "CCNC(=O)C1(C)CCN(C(=O)c2ccc(OC)c(OC)c2)C1", "note": "(configuration not stated)", "outcome": "inactive"},
      {"compound": "CCCNC(=O)C1(C)CCCN(C(=O)c2ccc(OC(F)F)cc2)C1", "note": "(configuration not stated)", "outcome": "inactive"},
      {"compound": "COc1ccc(CCNC(=O)C2CCCCC2)cc1OC", "outcome": "inactive"},
      {"compound": "COc1ccc(CCN2CC(C(=O)NCc3ccc(F)cc3)CC2=O)cc1OC", "note": "(configuration not stated)", "outcome": "inactive"}
    ]}
  ]
}
